The record followed here is PubChem BioAssay.

As usually defined, the remaining activity is the signal under treatment as a percentage of the control signal. The term inhibition denotes the drop in the measured response relative to a control, in per cent.

Assay [1] in a line: compounds altering circadian rhythm period length – cell-based, LOPAC library, luminescence reporter (AID 2774; call rule not given here;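 further: values are relative to mean of DMSO wells on each plate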). The note with it: circadian reporter cells, at 7 µM, actives lie on both sides.
Assay [2] deals with Aerobactin synthetase IucA (Klebsiella pneumoniae). Kind of assay: inhibition of K. pneumoniae IucA enzyme – biochemical, Tocris library, absorbance (AID 1345561; call rule not given here;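 further: 100% = enzyme without compound and 0% = no enzyme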). The note with it: purified IucA enzyme assay, absorbance (OD) read-out; stronger effect = lower value;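 tested at 8 µM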.
Assay [3] is described as follows: galactose survival enhancers in mitochondrial complex I cybrids – cell-based, galactose medium, ATP luminescence, primary screen (AID 1645843).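 Further: positive z means more ATP and so rescue of galactose-driven cybrid death.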 The note with it: complex I mutant cybrid cells, 72 h, stronger effect = higher value.
Assay [4] can be described thus: compounds altering viability of human ES cells (AID 493140; call rule not given here;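 further: cells exposed to compounds for four days before counting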). The note with it: human embryonic stem cell survival screen; stronger effect = higher value.
Assay [5] has as its system Aerobactin synthetase IucA (Klebsiella pneumoniae, hypervirulent). The assay is described as follows: biochemical IucA inhibition screen of LOPAC library by absorbance (AID 1346212; call rule not given here;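 further: 100% = no compound wells and 0% = no enzyme wells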). Particulars: IucA enzyme assay, absorbance (OD) readout; stronger effect = lower value;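 tested at 8 µM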.
Assay [6] is described as follows: blockers of polyQ-driven CASP3 activation – cell-based (AID 1583). The note with it: polyglutamine-induced caspase-3 activation, cell assay; stronger effect = higher value;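 tested at 10 µM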.
Assay [7] can be described thus: yeast 75Q aggregation reduction – 75Q-TubU reporter (AID 1593). The note with it: Yeast 75Q polyglutamine aggregation reporter.
Assay [8] can be described thus: restoration of touch response, mutant HTT neurons – whole organism, C. elegans mechanosensory neurons, N-terminal huntingtin (AID 1599). The note with it: C. elegans polyQ-huntingtin mechanosensory neurons, stronger effect = higher value.
A short description of assay [9]: blockers of cytochrome c efflux from mitochondria – biochemical, purified mitochondria (AID 1603).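 Further: mouse liver mitochondria challenged with calcium chloride; signal normalized to the plate average as 100%.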 The note with it: stronger effect = lower value.
The nature of assay [10]: polyglutamine aggregate formation blockers (AID 1604). The note with it: polyglutamine-induced protein aggregation inhibition assay; stronger effect = higher value; tested at 2.5 µM.
The nature of assay [11]: glutamate transport activators, MN-1 cells, MN-1 cell line (AID 1612).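 Further: tested at 1 µM final; 0% = mean of DMSO vehicle wells on each plate; positive means more glutamate uptake than control and negative means less.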 The note with it: MN-1 motor neuron cells, stronger effect = higher value.
Assay [12] can be described thus: GFP-Q80 aggregate reduction, neuronal-like cells, cell-based, NGF-treated PC12, GFPQ80 (AID 1614).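 Further: lower means fewer inclusions and 0 means no inclusions at all.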 The note with it: PC12 NGF-treated GFP-polyQ80 inclusion reduction.
Assay [13] can be described thus: 75Q-TubH aggregate inhibition, S. cerevisiae, yeast (AID 1616). Particulars: S. cerevisiae 75Q-TubH polyglutamine aggregation suppression; stronger effect = higher value.
Assay [14] can be described thus: MELAS cybrid and Rieske KO viability enhancers – cell-based, MELAS cybrids, Rieske KO mouse fibroblasts, CellTiter-Glo, primary screen (AID 1508586;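 active means mean z-score across replicates of 1.96 or higher in either the MELAS or the Rieske mutant cell line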;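 further: z relative to plate mean and SD of compound and empty wells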). Particulars: low glucose.
Assay [15] relates to Hepatitis C virus NS3 helicase. The assay is described as follows: blockers of NS3h binding to ssDNA – biochemical, fluorescence polarization, LOPAC1280 library, primary screen (AID 687035; in the data active means inhibition above about 37%). The note with it: Purified HCV NS3 helicase, Cy5-dT15 ssDNA binding fluorescence polarization; stronger effect = higher value; concentration not given here. In general terms: Polarisation of emitted light reports the rotation of a fluorescent probe.

A short description of assay [16]: compounds altering Cy5-DNA-NS3h complex signal – biochemical, LOPAC1280, artefact control for HCV NS3 helicase inhibitor project (AID 687037; call rule not given here). The note with it: Cy5-DNA-NS3h complex fluorescence interference counterscreen.
Assay [17] in a line: blockers of cellular phospholipid synthesis – cell-based, LOPAC library, screen 4, primary screen (AID 1347384; call rule not given here). Particulars: animal cells, phospholipid biosynthesis inhibition screen; at 10 µM.
A short description of assay [18]: viability loss in pontine glioma line – cell-based, JHH-DIPG-1, MIPE4.0, CellTiter-Glo, qHTS, dose response (AID 1347062; cut-off not given, nearly all actives have AC50 up to about 27 µM). The note with it: JHH-DIPG-1 viability, CellTiter-Glo ATP luminescence. On the technique in general: ATP-based viability assays read luminescence as a measure of living cells.
The target in assay [19] is NAD(+) hydrolase SARM1 (Homo sapiens) (UniProt Q6SZW1). The assay is described as follows: blocking NAD cleavage by SARM1 SAM-TIR – cell lysate, NAD-Glo luminescence (AID 1508614;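 active means compound whose remaining NAD level is above about 45 nM, limit read from the data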). Particulars: SAM-TIR HEK293T lysate NADase, at 1 µM, stronger effect = higher value.
NAD(+) hydrolase SARM1 (Homo sapiens), sequence (Q6SZW1 whole entry, looked up, the tested form may be a part): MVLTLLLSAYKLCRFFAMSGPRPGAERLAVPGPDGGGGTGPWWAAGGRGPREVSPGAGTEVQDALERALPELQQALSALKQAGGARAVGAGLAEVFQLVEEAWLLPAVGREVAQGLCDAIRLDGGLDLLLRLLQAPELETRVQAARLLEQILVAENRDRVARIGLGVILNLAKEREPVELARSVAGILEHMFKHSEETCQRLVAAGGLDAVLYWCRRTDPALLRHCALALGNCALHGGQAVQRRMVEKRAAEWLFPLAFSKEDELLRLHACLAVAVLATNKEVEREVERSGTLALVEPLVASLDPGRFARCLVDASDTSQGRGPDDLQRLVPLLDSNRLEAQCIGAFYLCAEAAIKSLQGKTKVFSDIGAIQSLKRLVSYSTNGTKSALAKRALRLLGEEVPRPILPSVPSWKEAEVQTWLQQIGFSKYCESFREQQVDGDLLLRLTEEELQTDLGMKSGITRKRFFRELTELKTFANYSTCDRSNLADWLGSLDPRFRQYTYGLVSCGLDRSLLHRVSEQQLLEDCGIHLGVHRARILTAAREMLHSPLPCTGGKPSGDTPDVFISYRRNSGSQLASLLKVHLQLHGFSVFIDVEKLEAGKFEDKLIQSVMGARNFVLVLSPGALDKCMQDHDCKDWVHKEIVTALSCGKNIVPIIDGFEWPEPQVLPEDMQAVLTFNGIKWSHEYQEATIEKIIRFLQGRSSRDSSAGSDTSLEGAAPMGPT
Assay [20] concerns the target Mitogen-activated protein kinase 7 (Homo sapiens) (UniProt Q13164). Kind of assay: Gal4-ERK5 driven luciferase induction – cell-based, HTS, primary screen (AID 1508626;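 active means luciferase signal above three times the same-plate solvent-only control wells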;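 further: luciferase driven by Gal4-ERK5 fusion binding five Gal4 sites before minimal TATA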). The note with it: HeLa Gal4-ERK5 transactivation, 18 h, at 5 µM, stronger effect = higher value.
Where [21] appears, read: MELAS cybrid survival, CellTiter-Glo 48 h, stronger effect = higher value.
Where [22] appears, read: Rieske KO mouse fibroblast survival, CellTiter-Glo 72 h.

Molecules are shown by their SMILES. Values joined by “and” are separate entries in the source; they are usually repeats but may differ in a detail not shown here. Equal entries are not always repeated. Records with an inconclusive call do not appear. For part of these data: Results with a measured potency or affinity are listed apart. Where a structure was tested more than once in an assay, its records may differ in their call. Active and inactive are the calls of the source.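 How the source made its calls, unless noted: active means z-score of at least 1.8 in each of two replicates, scored against plate mean and spread of sample wells; inactive means the rest.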

Mitogen-activated protein kinase 7 (Homo sapiens), sequence (Q13164 whole entry, looked up, the tested form may be a part): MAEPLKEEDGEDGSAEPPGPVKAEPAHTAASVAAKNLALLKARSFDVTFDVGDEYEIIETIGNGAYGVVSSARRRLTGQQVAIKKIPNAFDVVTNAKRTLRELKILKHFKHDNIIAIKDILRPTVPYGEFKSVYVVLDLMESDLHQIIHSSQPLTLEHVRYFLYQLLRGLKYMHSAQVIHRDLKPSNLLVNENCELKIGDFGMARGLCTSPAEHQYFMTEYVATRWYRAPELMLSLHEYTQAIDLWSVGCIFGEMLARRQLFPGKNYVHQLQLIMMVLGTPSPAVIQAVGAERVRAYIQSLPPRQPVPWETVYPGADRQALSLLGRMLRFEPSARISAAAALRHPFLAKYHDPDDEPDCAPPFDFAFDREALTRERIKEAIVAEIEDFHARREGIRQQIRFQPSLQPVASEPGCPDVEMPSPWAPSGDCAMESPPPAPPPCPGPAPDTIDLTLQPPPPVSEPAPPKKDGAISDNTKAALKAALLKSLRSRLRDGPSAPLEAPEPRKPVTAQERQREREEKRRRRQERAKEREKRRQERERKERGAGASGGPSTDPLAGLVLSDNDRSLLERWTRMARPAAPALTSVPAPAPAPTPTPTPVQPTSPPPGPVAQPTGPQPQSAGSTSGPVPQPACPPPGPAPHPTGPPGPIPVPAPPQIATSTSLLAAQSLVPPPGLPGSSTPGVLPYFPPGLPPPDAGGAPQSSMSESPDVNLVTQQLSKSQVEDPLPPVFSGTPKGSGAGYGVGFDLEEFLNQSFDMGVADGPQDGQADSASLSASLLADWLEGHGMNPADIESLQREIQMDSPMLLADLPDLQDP

On to `Oc1cc2c(cc1O)[C@H]1c3ccccc3CN[C@@H]1CC2`, for which the period change in assay [1] is -0.1 h (inactive). Besides, the remaining activity in assay [2] is 97.5% (inactive). For the same molecule, in [3], the z-score is -1.23 (inactive).
For `Cc1ncc2n1-c1ccc(Cl)cc1C(c1ccccc1F)=NC2`, in assay [3], the z-score was 0.59 (inactive).
As for `COc1ccc2c(c1)C13CCCC[C@@H]1C(C2)N(C)CC3` (some centres undefined), the survival in assay [4] was 5.75 (inactive). In addition, the remaining activity in [5] is 108% (inactive).
For the molecule `CN1C(=O)CN=C(c2ccccc2)c2cc(Cl)ccc21`, the inhibition in [6] is -7.18%. In assay [7], the score turned out to be 0.95. Further, the rescue above control in assay [8] was 0.67. For the same molecule, the cytochrome c release ratio in [9] came out at 0.88. In assay [10], this molecule yielded an inhibition of aggregation of 26.5%. The glutamate uptake change in [11] is -26.8%. Besides, the inclusion score in assay [12] came to 2. The aggregation suppression score in assay [13] was found to be 0.718. Further, in [3], the z-score was 1.09 (inactive).
Take `COc1ccc(CCN)cc1OC`: the z-score was 0.19 (inactive) in assay [14] (setting [21]), 0.0302 in assay [14] (setting [22]) and 0.46 (inactive) in [3].
As for `C[C@]12CC[C@H]3[C@@H](CCC4=CC(=O)CC[C@@H]43)[C@@H]1CC[C@@H]2O`, the z-score in assay [14] (setting [21]) is 0.634 (inactive); in assay [14] (setting [22]), 0.271.
Regarding `NC(=NCc1ccc(Cl)cc1)SCCCc1cnc[nH]1`, the remaining activity in assay [2] is 102% (inactive). Further, the z-score in [3] was -1.21 (inactive) and 0.08 (inactive).
As to `COC(=O)N1CCN(C(=O)Cc2ccc(Cl)c(Cl)c2)C(CN2CCCC2)C1` (centres undefined), the period change in [1] is -0.045 h (inactive). In addition, the inhibition in assay [15] was -4% (inactive). Besides, the fluorescence ratio (interference) in assay [16] was 1 (inactive). Also, the remaining activity in [5] is 101% (inactive). The molecule was called inactive in [17]. Besides, the z-score in assay [3] was -0.09 (inactive) and 0.285 (inactive).
As to `CCCCC/C=C\C/C=C\C/C=C\C/C=C\CCCC(=O)Nc1ccc(O)cc1`, in assay [2], the remaining activity was 113% (inactive). Moreover, the z-score in assay [3] was -0.695 (inactive).
For the molecule `COc1ccc2[nH]cc(C3=CCNCC3)c2c1`, in assay [2], the remaining activity is 103% (inactive). Moreover, the z-score in assay [3] was -1.57 (inactive) and -0.95 (inactive).
As to `CS(=O)(=O)Nc1ccc(Cc2noc(-c3ccc4[nH]cc(CCN)c4c3)n2)cc1`, the remaining activity in [2] was 103% (inactive). Further, the z-score in [3] was 0.895 (inactive) and 2.6 (active).
Consider `CC12CCC(=O)C=C1CCC1C2CCC2(C)C(O)CCC12` (centres undefined), for which the z-score in [3] is -0.235 (inactive).
On to `C[C@]12CC(=CO)C(=O)C[C@@H]1CC[C@@H]1[C@@H]2CC[C@@]2(C)[C@H]1CC[C@]2(C)O`, for which the z-score in assay [14] (setting [21]) was 0.172 (inactive); in assay [14] (setting [22]) it was 0.741.
Consider `Clc1ccc(CON=C(Cn2ccnc2)c2ccc(Cl)cc2Cl)c(Cl)c1`, for which the z-score in [3] was -1.88 (inactive).
On to `C[C@]12CCC(=O)C=C1CC[C@@H]1[C@@H]2CC[C@@]2(C)[C@H]1CC[C@]2(C)O`, for which the outcome in assay [18] was inactive.
Regarding `Cc1ccc(-c2nc3ccc(C)cn3c2CC(=O)N(C)C)cc1`, in assay [19], the remaining NAD is 10 nM (inactive). In addition, the luciferase signal in [20] was 44 AU (inactive). The z-score in assay [3] was 1.03 (inactive).
On to `CCN(C(C)=O)c1cccc(-c2ccnc3c(C#N)cnn23)c1`, for which the z-score in assay [14] (setting [21]) was 0.804 (inactive); in [14] (setting [22]), 0.277; in [3] it was 0.945 (inactive). In addition, the remaining NAD in [19] was 10 nM (inactive).
Regarding `O=C1Nc2ccc(Cl)cc2C(c2ccccc2Cl)=NC1O` (centres undefined), the inhibition in assay [6] was -16.4%. This molecule yielded a score in [7] of 0.78. The rescue above control in assay [8] is -10.3. Moreover, in assay [9], the cytochrome c release ratio stood at 1.2. Besides, the inhibition of aggregation in assay [10] is 21.1%. The glutamate uptake change in assay [11] is -7.53%. This molecule also gave an aggregation suppression score in assay [13] of 0.626. Further, in assay [3], the z-score is 0.845 (inactive).
